The list is not random: actives were taken first. Their share in the collection is about 1.9%.
Ba/F3 V617F tox = reduce viability of Ba/F3 cells dependent on JAK2V617F; Ba/F3 EpoR-JAK2V617F viability, ATP luminescence; inhibition, % at 5.6 µM; 220,000 tested, 1.1% active; AID 1446;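 active = inhibition above the campaign mean plus 3 SD over all tested compounds, cut at about 24% in these data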;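 note: cytokine-independent growth of Ba/F3 cells driven by EpoR plus mutant JAK2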
BaF3 tox = reduces parental Ba/F3 cell viability, JAK2V617F counter-screen. CellTiter-Glo ATP luminescence. inhibition, % at 5.6 µM. 220,000 tested, 1.1% active. AID 1486;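 active = inhibition above a per-campaign cutoff, the mean inhibition of all tested compounds plus 3 SD, cut at about 27% in these data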
IEC-6 tox = kills IEC-6 intestinal cells in KLF5 counter-screen. AID 1825. IEC-6 cytotoxicity, luminescence viability. 290,000 tested, 0.78% active. inhibition, % at 5 µM; in the data active = inhibition above about 22%
APP transl inh = APP translation inhibition; 190,000 tested, 0.82% active; SH-SY5Y APP 5'UTR-luciferase reporter, luminescence; AID 1285; inhibition, % at 2 µM;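 active = inhibition above a set limit, derived from the sample mean plus 3 SD, cut at about 45% in these data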
KLF5 inh = kruppel-like factor 5 inhibition; DLD-1 KLF5 promoter-luciferase reporter, luminescence; inhibition, % at 5 µM; 290,000 tested, 0.23% active; AID 1700;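 active = inhibition above a per-plate limit of that plate's mean compound inhibition plus 3 SD, cut at about 60% in these data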;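 note: higher means less KLF5 promoter-driven luciferase light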
A number is an active result.

Screening COc1cccc2sc(Nc3nc(-c4ccncc4)cs3)nc12 returned Ba/F3 V617F tox 85.4, BaF3 tox 82.5, IEC-6 tox 53.7, APP transl inh 93.7 and KLF5 inh inactive.
Screening Oc1ccc(/C=N/Nc2nc(N3CCCCCC3)nc(N3CCCCCC3)n2)c(O)c1 returned Ba/F3 V617F tox 47, BaF3 tox 34, IEC-6 tox inactive, APP transl inh inactive and KLF5 inh inactive.
`FC(F)Sc1ccc(NC2=NCCCCC2)cc1` gave IEC-6 tox inactive and KLF5 inh inactive.
For CCOC(=O)Cc1ccc(NC(=O)c2ccc(C(C)(C)C)cc2)cc1 the results were Ba/F3 V617F tox inactive, BaF3 tox inactive, IEC-6 tox inactive, APP transl inh 71 and KLF5 inh inactive.
For CC(C)(C)C1CCC(OC(=O)C[N+]2(C)CCCC2)CC1 (stereo unspecified) the results were Ba/F3 V617F tox 32, BaF3 tox 36, IEC-6 tox inactive, APP transl inh inactive and KLF5 inh inactive.
Screening Cc1nc2ccc(NC(=O)c3cc(S(=O)(=O)N(C)c4ccccc4)ccc3Cl)cc2s1 returned Ba/F3 V617F tox 43.4, BaF3 tox 48.8, IEC-6 tox inactive, APP transl inh inactive and KLF5 inh inactive.
Screening COc1cccc(-c2nc(NCc3ccccc3)c3ccccc3n2)c1O returned IEC-6 tox inactive and KLF5 inh inactive.
CC(Oc1ccc(Cl)cc1Cl)c1ccn[nH]1 (stereo unspecified) was read as Ba/F3 V617F tox inactive, BaF3 tox inactive, IEC-6 tox inactive, APP transl inh inactive and KLF5 inh inactive.
CC(=O)N1CCc2c(sc(NC(=O)c3ccc4c(c3)OCCO4)c2C#N)C1 was read as Ba/F3 V617F tox inactive, BaF3 tox inactive, IEC-6 tox inactive, APP transl inh 59 and KLF5 inh inactive.
For CCOc1ccc(N(CC(=O)NCc2ccc(F)cc2)C(=O)c2snc(C(N)=O)c2N)cc1 the results were IEC-6 tox inactive and KLF5 inh inactive.
Nc1ccc(Sc2cc(Cl)nc(N)n2)cc1 was read as Ba/F3 V617F tox inactive, BaF3 tox inactive, IEC-6 tox inactive, APP transl inh inactive and KLF5 inh inactive.
For N#Cc1c(NC(=O)CSc2ncn[nH]2)sc2c1CCCCC2 the results were Ba/F3 V617F tox inactive, BaF3 tox inactive, IEC-6 tox inactive, APP transl inh 79 and KLF5 inh inactive.
For CCOc1ccc(S(=O)(=O)Nc2cccc(C(=O)NCC(c3ccc(OC)cc3)N3CCOCC3)c2)cc1 (stereo unspecified) the results were IEC-6 tox inactive and KLF5 inh inactive.
Screening O=C(Cn1c(-c2ccccc2)c[n+]2ccsc12)c1ccc(Br)cc1 returned Ba/F3 V617F tox 27, BaF3 tox 40, IEC-6 tox inactive, APP transl inh inactive and KLF5 inh inactive.
`CCOCCN1CCN(C(=O)CN2CCCC2=O)CC1` gave Ba/F3 V617F tox inactive, BaF3 tox inactive, IEC-6 tox inactive, APP transl inh inactive and KLF5 inh inactive.
Screening CN(C)c1ccc([C@@H]2[C@@H]([N+](=O)[O-])[C@H]3C=Cc4ccccc4N3[C@H]2C(=O)c2ccc(Cl)cc2)cc1 returned Ba/F3 V617F tox inactive, BaF3 tox 40.0, IEC-6 tox inactive, APP transl inh inactive and KLF5 inh inactive.
For CCOC(=O)c1[nH]cnc1N=Nc1c(O)ccc2ccccc12 the results were Ba/F3 V617F tox inactive, BaF3 tox inactive, IEC-6 tox inactive, APP transl inh 52 and KLF5 inh inactive.
`CCn1c2ccccc2c2cc(NC(=O)COc3ccccc3OC)ccc21` gave Ba/F3 V617F tox inactive, BaF3 tox inactive, IEC-6 tox inactive, APP transl inh inactive and KLF5 inh inactive.
`CC1=NNC(=O)C1CC(=O)N/N=C/C(Br)=C/c1ccccc1` (stereo unspecified) gave Ba/F3 V617F tox inactive, BaF3 tox inactive, IEC-6 tox inactive and KLF5 inh inactive.
`COc1ccc(NC(=O)CCS(=O)(=O)c2ccccc2Cl)cc1S(=O)(=O)Nc1ccc(Cl)cc1` gave Ba/F3 V617F tox inactive, BaF3 tox 69, IEC-6 tox inactive, APP transl inh inactive and KLF5 inh inactive.
CCOC(=O)C1=C(c2ccccc2)ON(C)C1c1ccccc1 (stereo unspecified) was read as Ba/F3 V617F tox 26.2, BaF3 tox 39.2, IEC-6 tox inactive, APP transl inh inactive and KLF5 inh inactive.
For Cc1c(NC(=O)Nc2cccs2)cccc1[N+](=O)[O-] the results were Ba/F3 V617F tox inactive, BaF3 tox 29, IEC-6 tox inactive, APP transl inh inactive and KLF5 inh inactive.

Source: PubChem
